Source: PubChem BioAssay AID1347142 (National Center for Advancing Translational Sciences (NCATS), 2019)
Inconclusive results are not listed. Activity calls are given as the source filed them. The call rests on the fitted dose curve; in most records, active means well fitted inhibition curve with a large enough effect; inconclusive means small, poorly fitted or top-dose-only effect; inactive means no such curve, though single readings can be large or run the other way.

What follows are compounds tested against N-terminal Xaa-Pro-Lys N-methyltransferase 1 (Homo sapiens) (UniProt Q9BV86) (assay: qHTS Assay for Inhibitors of N-terminal methyltransferase 1 (NTMT1): ThioGlo3 Assay Confirmatory Screen, Round 1.). Details: NTMT1 SAHH-coupled ThioGlo3 fluorescence, 30 min; series mostly up to 56.8 µM; activity change, negative = inhibition: at the top concentration.
Sequence of N-terminal Xaa-Pro-Lys N-methyltransferase 1 (Homo sapiens) (Q9BV86 whole entry, looked up): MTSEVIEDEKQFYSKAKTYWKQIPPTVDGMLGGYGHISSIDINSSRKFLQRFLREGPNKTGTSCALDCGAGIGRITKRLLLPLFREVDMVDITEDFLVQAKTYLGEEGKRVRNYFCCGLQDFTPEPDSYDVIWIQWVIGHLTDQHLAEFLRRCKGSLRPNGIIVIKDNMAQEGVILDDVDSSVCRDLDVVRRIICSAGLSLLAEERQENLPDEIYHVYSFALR
Procedure, shortened: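 Human NTMT1 at 125 nM was preincubated 1 min at room temperature with compounds at various concentrations or 1 uM RCC1-6 control. Substrate mix (100 uM SAM, 10 uM SAHH, 15 uM ThioGlo3) was added, and fluorescence (Ex 340/Em 450 nm) was read at start and after 30 min, normalized to background.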
Further: nearly all actives have a fitted effect of over 80% in size.
Potency means the concentration at half of the fitted maximal effect.
Wherever activity change, negative = inhibition is given: 0% is about no effect.

**Q.** How did the Potency turn out when `COc1cc2c(NC3CCN(C4CCCCC4)CC3)nc(N3CCCN(C)CC3)nc2cc1OCCOCCN(C)C` was run?
**A.** 27.1 µM (active)

**Q.** For `Cc1ccccc1CNc1ncnc2c1ncn2[C@@H]1O[C@H](CO)[C@@H](O)[C@H]1O`, which Potency is on record?
**A.** 27.1 µM (active)

**Q.** How did the Potency turn out when `COc1cc2nc(N3CCCCC3)nc(NC3CC3)c2cc1OC` was run?
**A.** 24.1 µM (active)

**Q.** With `COc1cc2c(NC3CCN(C(C)C)CC3)nc(N3CCCCCC3)nc2cc1OCCCN1CCCCC1` as the compound, how does the Potency read?
**A.** 24.1 µM (active)

**Q.** `Nc1ncnc2c1[nH]c(=O)n2C1CC(O)C(CO)O1` (stereo not drawn) was tested. Which “activity change, negative = inhibition” value did it give?
**A.** -12.6% (inactive)

**Q.** For `CNc1nc(N2CCCN(C)CC2)nc2cc(OC)c(OC)cc12`, which Potency is on record?
**A.** 27.1 µM (active)

**Q.** `COc1cc2c(NC3CCN(C4CCCCC4)CC3)nc(N3CCCCC3)nc2cc1OCCOCCN(C)C` was tested. Which Potency did it give?
**A.** 24.1 µM (active)

**Q.** How did the “activity change, negative = inhibition” value turn out when `CNC(=O)[C@H]1O[C@H](n2cnc3c(NCc4cccc(I)c4)ncnc32)[C@@H](O)[C@@H]1O` was run?
**A.** 11.8% (inactive)

**Q.** Which “activity change, negative = inhibition” value does the source give for `CSCC1OC(n2cnc3c(N)ncnc32)C(O)C1O` (stereo not drawn) here?
**A.** 4.86% (inactive)

**Q.** Which Potency does the source give for `COc1cc2c(NC3CCN(C(C)C)CC3)nc(N3CCCCCC3)nc2cc1OCCOCCN(C)C` here?
**A.** 21.5 µM (active)

**Q.** For `COc1cc2c(NC3CCN(C(C)C)CC3)nc(N3CCCN(C)CC3)nc2cc1OCCOCCN1CCCC1`, which Potency is on record?
**A.** 27.1 µM (active)

**Q.** `CSc1nc(N)c2ncn([C@@H]3O[C@H](COP(=O)(O)OP(=O)(O)OP(=O)(O)O)C(O)[C@H]3O)c2n1` (stereo partly drawn) was tested. Which Potency did it give?
**A.** 21.5 µM (active)

**Q.** With `Nc1nc(Cl)nc2c1ncn2[C@H]1C[C@H](O)[C@@H](CO)O1` as the compound, how does the Potency read?
**A.** inactive

**Q.** `OC[C@H]1O[C@@H](n2cnc3c(N[C@H]4C[C@H]5CC[C@@H]4C5)ncnc32)[C@H](O)[C@@H]1O` was tested. Which “activity change, negative = inhibition” value did it give?
**A.** -20.2% (inactive)

**Q.** With `CNc1ncnc2c1ncn2[C@@H]1O[C@H](CO)[C@@H](O)[C@@H]1O` as the compound, how does the “activity change, negative = inhibition” value read?
**A.** 7.42% [at 27.4 µM] (inactive)

**Q.** With `[N-]=[N+]=Nc1nc2c(N)ncnc2n1C1OC(CO)C(O)C1O` (stereo not drawn) as the compound, how does the Potency read?
**A.** 21.5 µM (active)

**Q.** Which Potency does the source give for `COCCCCOc1cc2nc(N3CCCN(C)CC3)nc(NC3CCN(C)CC3)c2cc1OC` here?
**A.** 24.1 µM (active)

**Q.** For `COc1cc2nc(N3CCCN(C)CC3)nc(NC(C)C)c2cc1OC`, which Potency is on record?
**A.** 24.1 µM (active)

**Q.** For `Nc1ncnc2c1ncn2[C@H]1O[C@H](CO)[C@@H](O)[C@@H]1O`, which “activity change, negative = inhibition” value is on record?
**A.** -3.26% (inactive)

**Q.** With `Nc1nc2c(ncn2[C@@H]2O[C@H](CO)[C@@H](O)[C@@H]2O)c(=O)[nH]1` as the compound, how does the “activity change, negative = inhibition” value read?
**A.** 3.06% (inactive)

**Q.** Which Potency does the source give for `COc1cc2c(NC3CCN(CC4CCCCC4)CC3)nc(N3CCCCC3)nc2cc1OCCOCCN(C)C` here?
**A.** 24.1 µM (active)

**Q.** How did the “activity change, negative = inhibition” value turn out when `Nc1ncnc2c1[nH]c(=O)n2C1OC(CO)C(O)C1O` (stereo not drawn) was run?
**A.** -23.3% (inactive)

**Q.** `C[C@H](Cc1ccccc1)Nc1ncnc2c1ncn2[C@@H]1O[C@H](CO)[C@@H](O)[C@H]1O` was tested. Which “activity change, negative = inhibition” value did it give?
**A.** 10.9% (inactive)
